The record followed here is PubChem BioAssay (NCATS).

Each structure is given as a SMILES string. Inconclusive results are not listed. Where a call stands in place of a potency, no number is given. Active and inactive are the calls of the source. The call rests on the fitted dose curve; in most records, active means well fitted inhibition curve with a large enough effect; inconclusive means small, poorly fitted or top-dose-only effect; inactive means flat fitted curve, though single readings scatter.

The assay has as its target Aldehyde dehydrogenase, mitochondrial (Homo sapiens) (UniProt P05091). As to the kind of experiment: qHTS for Inhibitors of the Aldehyde Dehydrogenase Family (ALDH2) Primary screen (AID 2061308). Further: nearly all actives have a fitted effect of over 55% in size. As to conditions: ALDH2 enzyme inhibition qHTS, 1536-well; series mostly up to 56 µM.
With `Cc1ccsc1CN(C)c1ncnc2ccc(-c3ccc(C(=O)N(C)C)o3)cc12`, the Potency entry was “inactive”.

Regarding `COc1cccc(-c2nc(-c3cccc(C(=O)O)c3)no2)c1`, the Potency result was “inactive”.

As for `Cc1ccc(-c2ccc(=O)n(CC(=O)NCc3ccccc3)n2)cc1`, the Potency result was “inactive”.

Consider `Fc1cc(Nc2nc(-c3ccncc3)nc3ccccc23)ccc1OC(F)(F)F`, for which the Potency entry is “inactive”.

In the case of `COc1ccc(/C=C(\C)C2Nc3cccc4cccc(c34)N2)cc1`, the Potency result was “inactive”.

`CN(C)c1cnc2c(O)ccc([S+](=O)([O-])Nc3ccccc3F)c2c1`: the Potency entry was “inactive”.

For `Cc1ccc(S(=O)(=O)Nc2cccc3cccnc23)c([N+](=O)[O-])c1`, the Potency result is “inactive”.

In the case of `CCc1ccc(NC(=O)C(=O)NNC(=O)c2cccs2)cc1`, the Potency entry is “inactive”.

Turning to `C=C1CCC2C(C)(CO[C@@H]3O[C@H](CO)[C@@H](O)[C@H](O)[C@H]3O)C(O)CCC2(C)C1C(=O)CC1=CCOC1=O` (some centres not stated), the Potency entry was “inactive”.

As for `Cc1ccc(-c2ccc(=O)n(CC(=O)NCCCc3ccco3)n2)cc1`, the Potency entry was “inactive”.

As for `CN(C)C1CCN(Cc2cc(COCc3ccccc3)c3cccnc3c2O)C1` (configuration not stated), the Potency entry was “inactive”.

Turning to `Cc1ccc(C2Nc3cccc4cccc(c34)N2)s1`, the Potency result was “inactive”.

As to `COc1cc(NS(=O)(=O)c2ccc(C)cc2)c2ncccc2c1`, the Potency result is “inactive”.

For the compound `C/C(=C\c1ccc(F)cc1)C1Nc2cccc3cccc(c23)N1`, the Potency entry was “inactive”.

For the compound `CNc1nc(Nc2ccc(C(=O)N3CCOCC3)cc2OC)nc2[nH]cc(Cl)c12`, the Potency result was “inactive”.

Consider `FC(F)(F)c1ccc(N2CCN(C(=S)Nc3ccccn3)CC2)cc1`, for which the Potency result is “inactive”.

In the case of `C=C1CC[C@@H]2[C@](C)(CO)[C@H](O[C@@H]3O[C@H](CO)[C@@H](O)[C@H](O)[C@H]3O)CC[C@@]2(C)[C@@H]1C/C=C1/C(=O)OC[C@H]1O`, the Potency result was “inactive”.
